# Data reported in PubChem BioAssay (NCATS).
# Results filed as inconclusive are left out. Where a call stands in place of a potency, no number is given. The source made the active and inactive calls. Calls follow the shape of the dose curve; as a rule, active = well fitted curve in the direction sought with a large enough effect; inconclusive = small, poorly fitted or top-dose-only effect, or another doubt; inactive = no such curve, though single readings can be large; an effect the other way counts as inactive or inconclusive.
# Experiments:
# [1] = qHTS assay to identify small molecule inhibitors of chordoma cells - UCH-1 (AID 1259355); also: nearly all actives have a fitted effect of over 55% in size
# Summary of the method: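 Luminescent ATP read-out (CellTiter-Glo, 30min at room temperature) measured viability of UCH-1 cells exposed for 48hr to test drugs at 15 concentrations, co-dosed with a five-agent combination of auranofin, camptothecin, doxorubicin, rubitecan and topotecan.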
# [2] = qHTS assay to identify small molecule inhibitors of chordoma cells - UCH-2 (AID 1259356); also: series mostly up to about 46 µM
# [3] = P-glycoprotein substrates identified in KB-8-5-11 adenocarcinoma cell line, qHTS therapeutic library screen (AID 1346987); conditions: outcome: dose series up to 44.5 µM unless noted; also: nearly all actives have a fitted effect of over 65% in size; also: potency is read from the fitted curve at half-maximal effect
# Summary of the method: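 KB-8-5-11, a colchicine-selected P-gp-overexpressing KB-3-1 subline, was grown without colchicine for the assay. Cells were seeded at 500 cells/well, dosed in concentration-response and incubated 72 h at 37 degree C, 5% CO2. Viability was read by CellTiter-Glo luminescence.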
Structure (SMILES),Potency [1],Potency [2],Potency [3]
C[N@+]12CCCC[C@@H]1CCC(=C(c1cccs1)c1cccs1)C2,inactive,inactive,inactive
O=S(=O)(O)CC(S)CS (configuration not stated),inactive,inactive,inactive
CCCCC(=O)O[C@H]1CC[C@H]2[C@@H]3CCc4cc(O)ccc4[C@H]3CC[C@]12C,inactive,inactive,14.6 µM (active)
CC(O)CN(C)C (configuration not stated),inactive,inactive,inactive
CCCCCCCCCCCC(=O)OC[C@@H](O)C1OC[C@H](O)[C@H]1O (some centres not stated),inactive,inactive,inactive
CS(=O)(=O)OCC(O)C(O)COS(C)(=O)=O (configuration not stated),inactive,inactive,inactive
C/C(=C\C(=O)OCCCCCCCCC(=O)O)C[C@@H]1OC[C@H](C[C@@H]2O[C@H]2[C@@H](C)[C@H](C)O)[C@@H](O)[C@H]1O,inactive,inactive,inactive
CN1CCN(C(c2ccccc2)c2ccc(Cl)cc2)CC1 (configuration not stated),inactive,inactive,inactive
CC(C)(C)c1ccc2c(S(=O)(=O)O)c(C(C)(C)C)ccc2c1,inactive,inactive,inactive
O=[N+]([O-])O[C@@H]1CO[C@H]2[C@@H]1OC[C@@H]2O,inactive,inactive,inactive
O=[n+]1ccn([O-])c2ccccc21,inactive,inactive,inactive
NC[C@H]1O[C@H](O[C@H]2[C@H](O)[C@@H](O[C@H]3O[C@H](CO)[C@@H](O)[C@H](N)[C@H]3O)[C@H](N)C[C@@H]2N)[C@H](N)C[C@@H]1O,inactive,inactive,inactive
CCc1cn([C@H]2C[C@H](O)[C@@H](CO)O2)c(=O)[nH]c1=O,inactive,inactive,inactive
O=C(/C=C/c1cccc(F)c1)NC1CC1,inactive,inactive,inactive
